The source of these data is PMC5540273 (PLoS ONE, 2017).

Some test systems named below: CAMK1B; CAMK1D; CAMK1G; CAMK1; CAMK2A; CAMK2B; CAMK2D; CAMK2G; CAMK4; CAMKK1; CAMKK2; CASK; CDC2L2; CDK2; CDK3; CDK4-cyclinD1; CDK4-cyclinD3.
Common to all, as to conditions: concentration: 1 μM, replicates: in singlicate; n = 1
For the next assay, the system named is T1, CDC2L1.
T1 construct: gene CDK11B

The subject of a further assay is T2, CDC2L5.
T2 construct: gene CDK13

The subject of another assay is T3, CDK11.
T3 construct: gene CDK19
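Also: KINOMEscan kinase panel screen.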

Take `Cc1cccc(-c2nc(C)cc(Nc3ccncc3)n2)n1` [GSK257997]: the “%Inh” value turned out to be 12% with CAMK1B; 14% with CAMK1D; 99.4% in the assay with CAMK1G; 10% in the assay with CAMK1; 0% in the assay with CAMK2A; 0% in the assay with CAMK2B. For the same molecule, the “%Inh” value came out at 94.2% in the assay on CAMK2D; 12% in the assay on CAMK2G; 0% in the assay on CAMK4; 0% with CAMKK1; 12% with CAMKK2; 19% in the assay with CASK. In addition, the “%Inh” value in the assay on CDC2L1 came to 100%; with CDC2L2 it was 17%; with CDC2L5 it was 0%; with CDK11, 12%; in the assay with CDK2, 0%; in the assay with CDK3, 0%. Further, the “%Inh” value in the assay on CDK4-cyclinD1 and in the assay with CDK4-cyclinD3 was 0% in each case.
In the case of `Cn1ccc2ncnc(Oc3ccc(NC(=O)Nc4ccccc4)cc3)c21`, the “%Inh” value stood at 4% in the assay on CAMK1B; 5% in the assay with CAMK1D; 22% with CAMK1G; 0% with CAMK1; 0% with CAMK2A; 0% in the assay on CAMK2B. For the same molecule, the “%Inh” value with CAMK2D was found to be 13%; in the assay with CAMK2G, 3%; in the assay with CAMK4 it was 0%; in the assay with CAMKK1, 0%; with CAMKK2, 0%; in the assay with CASK it was 0%. The “%Inh” value came to 0% in the assay on CDC2L1; 0% in the assay with CDC2L2; 0% with CDC2L5; 0% in the assay with CDK11; 0% in the assay with CDK2; 11% in the assay with CDK3. Also, the “%Inh” value with CDK4-cyclinD1 and in the assay on CDK4-cyclinD3 was 0% in each case.
With `COc1cc(Nc2nccc(N3CCC(NC(=O)Nc4cc(C)ccc4C)C3)n2)cc(OC)c1OC` (stereo not shown) [GSK1379762], the “%Inh” value with CAMK1B came to 14%; with CAMK1D, 10%; in the assay with CAMK1G, 0%; in the assay on CAMK1, 17%; with CAMK2A, 0%; in the assay with CAMK2B it was 0%. In addition, the “%Inh” value in the assay with CAMK2D came to 0%; in the assay on CAMK2G, 16%; in the assay on CAMK4, 0%; in the assay with CAMKK1 it was 21%; in the assay on CAMKK2, 0%; with CASK, 42%. For the same molecule, the “%Inh” value in the assay with CDC2L1 came out at 0%; in the assay on CDC2L2 it was 0%; in the assay on CDC2L5 it was 0%; in the assay with CDK11, 17%; in the assay with CDK2 it was 0%; in the assay with CDK3, 15%. Also, the “%Inh” value in the assay with CDK4-cyclinD1 and in the assay on CDK4-cyclinD3 was 0% in each case.
Consider `COc1ccc(CNC(=O)NC2CCN(c3ccnc(Nc4cc(OC)c(OC)c(OC)c4)n3)C2)cc1` (stereo not shown) [GSK1379748], for which the “%Inh” value in the assay with CAMK1B is recorded as 2%; with CAMK1D it was 15%; in the assay with CAMK1G it was 8%; in the assay on CAMK1 it was 28%; in the assay on CAMK2A, 0%; in the assay with CAMK2B, 0%. Further, the “%Inh” value came to 16% in the assay with CAMK2D; 17% in the assay with CAMK2G; 0% in the assay with CAMK4; 8% in the assay on CAMKK1; 12% in the assay with CAMKK2; 10% with CASK. Besides, the “%Inh” value with CDC2L1 amounted to 0%; with CDC2L2, 14%; in the assay on CDC2L5, 0%; in the assay with CDK11, 2%; in the assay on CDK2, 0%; with CDK3 it was 0%. For the same molecule, the “%Inh” value in the assay on CDK4-cyclinD1 was determined as 6%; in the assay on CDK4-cyclinD3 it was 0%.
`O=C(Nc1ccc2c(c1)OCO2)NC1CCN(c2ccnc(Nc3ccc(F)cc3)n2)C1` (stereo not shown) [GSK1379724]: the “%Inh” value was determined as 16% with CAMK1B; 30% in the assay on CAMK1D; 23% in the assay on CAMK1G; 35% with CAMK1; 0% with CAMK2A; 0% in the assay on CAMK2B. In addition, the “%Inh” value amounted to 15% with CAMK2D; 13% in the assay with CAMK2G; 1% in the assay with CAMK4; 9% with CAMKK1; 3% in the assay with CAMKK2; 21% in the assay with CASK. In addition, the “%Inh” value came to 0% in the assay with CDC2L1; 0% in the assay on CDC2L2; 0% in the assay with CDC2L5; 40% in the assay with CDK11; 0% in the assay on CDK2; 8% with CDK3. Further, the “%Inh” value with CDK4-cyclinD1 and with CDK4-cyclinD3 was 0% in each case.
Regarding `CS(=O)(=O)c1ccc(-c2c(-c3ncn[nH]3)sc(N3CCOCC3)c2C#N)cc1`, the “%Inh” value was found to be 25% with CAMK1B; 16% in the assay on CAMK1D; 11% in the assay on CAMK1G; 13% in the assay on CAMK1; 14% with CAMK2A; 30% in the assay with CAMK2B. For the same molecule, the “%Inh” value in the assay with CAMK2D is 6%; in the assay with CAMK2G, 11%; in the assay on CAMK4, 18%; with CAMKK1, 19%; in the assay with CAMKK2 it was 19%; with CASK it was 0%. Further, the “%Inh” value with CDC2L1 is recorded as 9%; in the assay on CDC2L2 it was 10%; with CDC2L5 it was 0%; in the assay with CDK11, 0%; in the assay on CDK2 it was 0%; in the assay with CDK3, 17%. The “%Inh” value with CDK4-cyclinD1 and with CDK4-cyclinD3 was 0% each time.
Turning to `CC(C)(C)c1ccc(C(=O)Nc2cn3cc(-c4cccnc4)ccc3n2)cc1`, the “%Inh” value in the assay on CAMK1B is 24%; in the assay on CAMK1D, 38%; in the assay on CAMK1G it was 12%; in the assay with CAMK1, 4%; in the assay with CAMK2A, 6%; with CAMK2B, 7%. For the same molecule, the “%Inh” value was 24% in the assay on CAMK2D; 10% in the assay with CAMK2G; 0% in the assay on CAMK4; 21% in the assay on CAMKK1; 18% in the assay with CAMKK2; 0% in the assay with CASK. For the same molecule, the “%Inh” value in the assay with CDC2L1 is recorded as 11%; with CDC2L2, 17%; in the assay on CDC2L5 it was 0%; in the assay on CDK11, 9%; in the assay with CDK2, 3%; with CDK3, 10%. For the same molecule, the “%Inh” value in the assay on CDK4-cyclinD1 amounted to 29%; in the assay on CDK4-cyclinD3 it was 0%.
`COc1cc2nccc(Nc3ccc(NC(=O)c4ccc(C)cc4)c(O)c3)c2cc1OC.Cl` [GW440132]: the “%Inh” value was determined as 0% in the assay with CAMK1B; 20% with CAMK1D; 6% in the assay with CAMK1G; 15% with CAMK1; 0% in the assay with CAMK2A; 0% with CAMK2B. For the same molecule, the “%Inh” value with CAMK2D was 17%; in the assay with CAMK2G it was 35%; with CAMK4, 0%; in the assay on CAMKK1, 0%; in the assay with CAMKK2 it was 32%; in the assay on CASK, 2%. Besides, the “%Inh” value in the assay with CDC2L1 was determined as 0%; in the assay on CDC2L2 it was 3%; with CDC2L5, 0%; in the assay on CDK11, 5%; with CDK2, 0%; in the assay with CDK3, 9%. Moreover, the “%Inh” value with CDK4-cyclinD1 and in the assay with CDK4-cyclinD3 was 0% each time.
For `COc1ccccc1-c1ccc2c(NC(=O)C3CC3)n[nH]c2n1` [SB-711239], the “%Inh” value was 33% in the assay with CAMK1B; 12% in the assay on CAMK1D; 27% with CAMK1G; 4% in the assay with CAMK1; 0% in the assay on CAMK2A; 0% with CAMK2B. Moreover, the “%Inh” value in the assay with CAMK2D is given as 16%; in the assay on CAMK2G, 9%; in the assay with CAMK4, 0%; in the assay with CAMKK1 it was 9%; in the assay with CAMKK2, 0%; in the assay on CASK, 8%. Besides, the “%Inh” value with CDC2L1 was found to be 0%; in the assay on CDC2L2 it was 3%; with CDC2L5, 2%; in the assay on CDK11, 19%; in the assay with CDK2, 0%; with CDK3, 8%. Also, the “%Inh” value stood at 9% with CDK4-cyclinD1 and 0% in the assay with CDK4-cyclinD3.
As to `Cl.Oc1ccc(-c2nc(-c3ccccc3)[nH]c2-c2ccncc2)cc1` [SB-428218], the “%Inh” value in the assay with CAMK1B was determined as 24%; in the assay on CAMK1D, 0%; with CAMK1G it was 2%; in the assay on CAMK1, 2%; in the assay on CAMK2A it was 0%; in the assay on CAMK2B, 0%. Besides, the “%Inh” value with CAMK2D turned out to be 9%; in the assay with CAMK2G, 29%; in the assay with CAMK4, 0%; with CAMKK1, 18%; in the assay on CAMKK2, 15%; in the assay on CASK it was 0%. The “%Inh” value with CDC2L1 amounted to 0%; with CDC2L2, 5%; with CDC2L5, 0%; with CDK11, 8%; in the assay with CDK2 it was 0%; in the assay on CDK3, 55%. The “%Inh” value in the assay on CDK4-cyclinD1 worked out at 49%; with CDK4-cyclinD3, 2%.
`Cc1ccc(NC(=O)Nc2cc(C(C)(C)C)nn2-c2ccccc2)cc1` [GSK1014915]: the “%Inh” value in the assay with CAMK1B was 33%; with CAMK1D it was 3%; with CAMK1G it was 0%; in the assay on CAMK1, 0%; in the assay on CAMK2A, 0%; in the assay on CAMK2B, 0%. Further, the “%Inh” value turned out to be 0% in the assay with CAMK2D; 14% in the assay on CAMK2G; 0% with CAMK4; 12% in the assay on CAMKK1; 0% in the assay with CAMKK2; 12% with CASK. For the same molecule, the “%Inh” value amounted to 31% in the assay on CDC2L1; 7% in the assay on CDC2L2; 0% in the assay with CDC2L5; 62% with CDK11; 0% in the assay with CDK2; 8% in the assay on CDK3. The figures for the “%Inh” value in the assay on CDK4-cyclinD1 and in the assay with CDK4-cyclinD3 were 0% and 4%, respectively.
